According to PubChem BioAssay (NCATS):
Values joined by “and” are separate entries in the source; they are usually repeats but may differ in a detail not shown here. Equal values may be shown once. Records with an inconclusive call do not appear. Active and inactive are the calls of the source. Unless noted, the call rests on the fitted dose curve.

How the values were obtained:
[1] = molecular target: Lysosomal acid glucosylceramidase (Homo sapiens) (UniProt P04062); test: Glucocerebrosidase-p2 (AID 348; in the data active means potency below about 10 µM; further: potency means the concentration at half of the fitted maximal effect); settings: purified GBA, blue fluorogenic substrate, 40 min
Chain of Lysosomal acid glucosylceramidase (Homo sapiens) (P04062 whole entry, looked up): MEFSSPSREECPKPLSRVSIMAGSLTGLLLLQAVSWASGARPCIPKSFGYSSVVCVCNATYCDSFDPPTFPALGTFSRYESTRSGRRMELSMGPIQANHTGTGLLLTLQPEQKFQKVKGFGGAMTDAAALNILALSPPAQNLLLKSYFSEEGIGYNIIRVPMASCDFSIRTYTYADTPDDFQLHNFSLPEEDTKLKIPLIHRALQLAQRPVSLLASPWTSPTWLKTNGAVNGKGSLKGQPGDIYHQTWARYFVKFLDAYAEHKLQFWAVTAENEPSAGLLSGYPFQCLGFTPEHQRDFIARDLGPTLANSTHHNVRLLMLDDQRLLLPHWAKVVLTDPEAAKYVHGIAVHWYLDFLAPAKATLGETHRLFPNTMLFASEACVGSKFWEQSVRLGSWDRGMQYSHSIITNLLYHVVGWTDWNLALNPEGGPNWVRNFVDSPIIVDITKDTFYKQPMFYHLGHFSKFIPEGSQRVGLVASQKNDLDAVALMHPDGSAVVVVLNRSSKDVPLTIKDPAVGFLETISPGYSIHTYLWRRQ
Outline: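 Compounds titrated from 0.6 nM upwards against 0.2 nM enzyme in pH 5.9 citric acid/KH2PO4, taurocholate, tween-20; blue fluorogenic substrate 80 uM, 40 min room temperature, stopped and read Ex 365/Em 440 for AC50.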

[2] = AP1 Signaling Pathway (AID 357; active means well fitted curve in either direction with a large enough effect, not every such curve was filed as active;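 further: ME-180 reporter cells stimulated with EGF at its EC50 level; on the % scale 0 is the no-effect control and ±100 the full control effect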); settings: ME-180 AP-1-bla reporter, EGF-induced, beta-lactamase ratio, 5 h; series mostly up to 17.2 µM
Outline: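 Cells are seeded overnight, exposed to compound titrations and an EC50 level of EGF for 5 hours at 37 °C, then loaded with CCF4 dye for 2.5 hours. Beta-lactamase activity under the AP-1 element is read as a blue/green ratio.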

[3] = molecular target: Cytochrome P450 1A2 (Homo sapiens) (UniProt P05177); test: p450-cyp1a2 (AID 410); settings: recombinant CYP1A2, luciferin-ME demethylation, luminescence; series mostly up to 25.6 µM; further: potency means the concentration at half of the fitted maximal effect;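 on activity change, negative = inhibition: -100% = full effect of reference inhibitor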
Chain of Cytochrome P450 1A2 (Homo sapiens) (P05177 whole entry, looked up): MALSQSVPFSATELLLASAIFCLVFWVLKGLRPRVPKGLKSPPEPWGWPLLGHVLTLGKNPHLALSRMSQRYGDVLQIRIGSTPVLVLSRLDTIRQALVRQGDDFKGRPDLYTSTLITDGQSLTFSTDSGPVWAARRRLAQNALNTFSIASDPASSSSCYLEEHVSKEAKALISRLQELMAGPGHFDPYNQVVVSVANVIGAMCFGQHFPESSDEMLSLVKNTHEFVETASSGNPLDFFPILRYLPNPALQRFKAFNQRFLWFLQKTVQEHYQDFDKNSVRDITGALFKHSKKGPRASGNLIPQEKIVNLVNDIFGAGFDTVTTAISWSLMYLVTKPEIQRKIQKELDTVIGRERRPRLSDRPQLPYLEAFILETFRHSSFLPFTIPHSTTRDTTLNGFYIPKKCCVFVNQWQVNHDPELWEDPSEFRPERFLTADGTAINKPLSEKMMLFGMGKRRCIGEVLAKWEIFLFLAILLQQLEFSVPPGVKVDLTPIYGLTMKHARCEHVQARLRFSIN
Outline: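 Human CYP1A2 (20nM) demethylated Luciferin-ME at its Km (100uM) in 100mM KPO4. After 10 min compound preincubation, NADPH regeneration ran the reaction 60 min at room temperature. Luciferin was read by luminescence, normalized to 57 uM furafylline.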

[4] = NFAT Signaling Pathway (AID 444; active means well fitted curve in either direction with a large enough effect, not every such curve was filed as active;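 further: carbachol stimulus at about its EC50 of 1 µM final; on the % scale 0 is the no-effect control and ±100 the full control effect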); settings: Jurkat NFAT-bla M1, carbachol, beta-lactamase ratio, 5 h; series mostly up to 17.2 µM
Outline: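 Jurkat cells with NFAT-driven β-lactamase reporter and co-expressed M1 receptor, stimulated with carbachol (final 1 uM, ~EC50), compound titration, 5 h at 37 °C. CCF4 loaded 1 h at RT; 460/530 nm ratio gave %activity and AC50.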

[5] = Stat Signaling Pathway (AID 446; active means well fitted curve in either direction with a large enough effect, not every such curve was filed as active;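 further: ME-180 cervical cancer cells given 40 pM IL-6 alongside compound; SIE-controlled beta-lactamase reporter measured as 460/530 nm FRET emission ratio; on the % scale 0 is the no-effect control and ±100 the full control effect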); settings: ME-180 SIE beta-lactamase reporter, IL-6 stimulated, 5 h; series mostly up to 17.2 µM
Outline: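 ME-180 SIE-bla cells; overnight plating; cpd + IL-6 40 pM, 5 h, 37 C; LiveBLAzer 2.5 h RT; 460/530 nm emission ratio. Normalized to 300 pM IL-6 and 125 nM JAK inhibitor controls.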

[6] = molecular target: Glucocorticoid receptor (Homo sapiens) (UniProt P04150); test: GR-GFP Redistribution (AID 450;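 active means compounds whose dose series gives a full or clear partial fitted curve of increased nuclear translocation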; further: potency means the concentration at half of the fitted maximal effect); settings: U2OS GR-GFP nuclear translocation, laser cytometry, 2 h
Chain of Glucocorticoid receptor (Homo sapiens) (P04150 whole entry, looked up, the tested form may be a part): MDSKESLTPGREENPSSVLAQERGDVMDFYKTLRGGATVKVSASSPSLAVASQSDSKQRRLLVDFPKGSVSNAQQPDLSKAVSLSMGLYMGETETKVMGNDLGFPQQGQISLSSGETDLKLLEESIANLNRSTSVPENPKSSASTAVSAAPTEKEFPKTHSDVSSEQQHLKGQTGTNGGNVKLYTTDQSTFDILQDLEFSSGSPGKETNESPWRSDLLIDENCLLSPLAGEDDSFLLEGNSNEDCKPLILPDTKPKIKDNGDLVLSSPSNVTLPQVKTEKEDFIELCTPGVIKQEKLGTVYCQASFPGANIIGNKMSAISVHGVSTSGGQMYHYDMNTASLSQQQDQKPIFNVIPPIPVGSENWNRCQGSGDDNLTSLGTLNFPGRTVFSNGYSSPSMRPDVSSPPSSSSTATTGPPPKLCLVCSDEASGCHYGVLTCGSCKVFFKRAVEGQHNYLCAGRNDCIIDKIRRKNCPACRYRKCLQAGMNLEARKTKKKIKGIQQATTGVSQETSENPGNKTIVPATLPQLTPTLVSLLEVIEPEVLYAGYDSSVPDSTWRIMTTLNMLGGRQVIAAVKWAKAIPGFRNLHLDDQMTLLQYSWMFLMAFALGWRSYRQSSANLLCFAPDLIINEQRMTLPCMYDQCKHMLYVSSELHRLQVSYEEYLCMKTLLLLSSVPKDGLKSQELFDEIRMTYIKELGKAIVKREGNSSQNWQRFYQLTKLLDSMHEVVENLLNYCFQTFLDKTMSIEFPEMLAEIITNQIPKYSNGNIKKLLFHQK

[7] = molecular target: Glucocorticoid receptor (Homo sapiens) (UniProt P04150); test: GR-EFC Redistribution (AID 451); settings: CHO-K1 GR-EFC translocation, beta-gal luminescence, 2 h; further: potency means the concentration at half of the fitted maximal effect
Outline: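 CHO-K1 cells expressing nuclear EA and GR-ED fragments of b-gal; compounds titrated up to 46 uM final, 2 h at 37 C. GR nuclear translocation read as complemented b-gal luminescence after 1 h RT detection.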

[8] = molecular target: Mitogen-activated protein kinase 10 (Mus musculus) (UniProt Q61831); test: JNK3 AlphaScreen Assay (AID 530; active means well fitted curve in either direction with a large enough effect, not every such curve was filed as active;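 further: kinase came from lysate of stimulated human HepG2 cells; signal reports phosphorylation of biotinylated GST-cJun 1-79 at Ser73 with 10 µM ATP; on the % scale 0 is the no-effect control and ±100 the full control effect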); settings: JNK3 lysate, c-Jun phosphorylation; series mostly up to 57.1 µM
Outline: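 qHTS format: compounds tested as titrations against IL-1beta/TNF-alpha-activated HepG2 lysate JNK3 with biotin-GST-cJun substrate and 10 uM ATP at room temperature. Loss of anti-phospho-cJun AlphaScreen signal indicates inhibition.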

[9] = Cell Viability - BJ (AID 421); settings: BJ fibroblast viability, qHTS;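 further: potency means the concentration at half of the fitted maximal effect; cells exposed to compound for 40 hours at 37 °C before readout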
Outline: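 Luminescent ATP signal (CellTiter-Glo, 20 min at room temperature) served as the read-out of viable BJ cells after 40 hours of compound treatment. Responses were scaled between DMSO and 100 uM tamoxifen, and AC50 values were obtained by Hill modeling.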

[10] = Cell Viability - Jurkat (AID 426;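 active means dose-dependent loss of cell ATP signal giving a full or clear fitted curve, ranked by lower potency value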; further: potency means the concentration at half of the fitted maximal effect); settings: qHTS
Outline: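 Jurkat (clone E6-1, human T-cell leukemia) cells, 5000/well in complete medium, were exposed to compound for 40 hr at 37 °C. Viability was read as intracellular ATP by CellTiter-Glo luminescence; AC50 came from Hill fits of concentration-response data.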

[11] = Cell Viability - Hek293 (AID 427;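 active means compounds whose dose-response curve shows a full or clear partial loss of cell viability, called from curve shape rather than a numeric limit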;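 further: potency means the concentration at half of the fitted maximal effect; cells exposed to compound for 40 hours at 37 °C before reading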); settings: qHTS
Outline: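 Luminescent ATP read-out (CellTiter-Glo, 20 min RT) after 40 hr compound exposure at 37 °C in complete medium. Signal normalized to DMSO (basal) and 100 uM tamoxifen (100% inhibition); concentration-response fitted with the standard Hill equation to give AC50.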

[12] = Cell Viability - HepG2 (AID 433); settings: qHTS;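 further: potency means the concentration at half of the fitted maximal effect; potency for ATP loss meaning cytotoxicity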
Outline: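 HepG2 cells, 1500 per well, treated 40 hr at 37 °C in complete medium; viability from intracellular ATP by CellTiter-Glo luminescence. Normalized to DMSO and 100 uM tamoxifen; AC50 from Hill fit of qHTS concentration-response.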

[13] = Cell Viability - MRC5 (AID 434); settings: MRC5 lung fibroblast viability, qHTS;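 further: potency means the concentration at half of the fitted maximal effect; potency reflects cytotoxicity seen as loss of intracellular ATP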
Outline: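 MRC5 normal human lung fibroblasts, 1500 cells/well, exposed to compound for 40 hr at 37 C. Cellular ATP was read by CellTiter-Glo luminescence; data normalized to DMSO and 100 uM tamoxifen, with AC50 from Hill fits.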

[14] = Cell Viability - SK-N-SH (AID 435); settings: SK-N-SH neuroblastoma cell viability qHTS;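 further: potency means the concentration at half of the fitted maximal effect; compound exposure lasted 40 h at 37 °C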
Outline: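 SK-N-SH neuroblastoma cells (1500/well) treated 40 h at 37 °C in complete medium; viability read as cellular ATP by CellTiter-Glo luminescence. Normalized to DMSO and 100 uM tamoxifen; AC50 from Hill fits of qHTS concentration-response.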

[15] = Cell Viability - N2a (AID 540; active means well fitted curve in the direction sought with a large enough effect; an effect the other way counts as inactive or inconclusive;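 further: plate controls were DMSO alone for no effect and tamoxifen control for full effect; nearly all actives have a fitted effect of over 45% in size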); settings: N2a mouse neuroblastoma cell viability; series mostly up to 92.2 µM
Outline: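 Mouse neuroblastoma N2a cells (1500/well) were preincubated 5 hr at 37 °C, then exposed to compounds for 40 hr at 37 °C in complete medium. Viability was read as intracellular ATP by CellTiter-Glo luminescence; AC50 from Hill fits.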

[16] = Cell Viability - NIH 3T3 (AID 541; active means well fitted curve in the direction sought with a large enough effect; an effect the other way counts as inactive or inconclusive; further: nearly all actives have a fitted effect of over 25% in size; further: potency means the concentration at half of the fitted maximal effect); settings: NIH 3T3 cell viability, qHTS; series mostly up to 92.2 µM
Outline: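 NIH 3T3 mouse embryo fibroblasts (1000 cells/well) were plated in complete medium and treated with compound for 40 hr at 37 °C. Viability was read as intracellular ATP by CellTiter-Glo luminescence; AC50 values came from Hill-equation fits of concentration-response data.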

[17] = Cell Viability - HUV-EC-C (AID 542; active means well fitted curve in the direction sought with a large enough effect; an effect the other way counts as inactive or inconclusive; further: on the % scale 0 is the no-effect control and ±100 the full control effect; nearly all actives have a fitted effect of over 35% in size); settings: HUV-EC-C endothelial cell viability, qHTS; series mostly up to 92.2 µM
Outline: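 HUV-EC-C normal human vascular endothelial cells, 1000 cells/well, pre-incubated 5 hr at 37 °C, then exposed to compounds for 40 hr at 37 °C in complete medium. Viability measured as intracellular ATP by CellTiter-Glo luminescence; AC50 from Hill fits.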

[18] = Cell Viability - H-4-II-E (AID 543; active means well fitted curve in the direction sought with a large enough effect; an effect the other way counts as inactive or inconclusive; further: on the % scale 0 is the no-effect control and ±100 the full control effect; nearly all actives have a fitted effect of over 35% in size); settings: H-4-II-E rat hepatoma viability; series mostly up to 92.2 µM
Outline: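 Rat hepatoma H-4-II-E cells (1500/well) were plated, incubated 5 hr at 37 °C, then exposed to compounds for 40 hr at 37 °C. Cellular ATP was read by CellTiter-Glo luminescence; AC50 came from Hill-equation fits of concentration-response data.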

[19] = Cell Viability - SH-SY5Y (AID 544; active means well fitted curve in the direction sought with a large enough effect; an effect the other way counts as inactive or inconclusive;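 further: 0% = DMSO alone and -100% = 100 µM tamoxifen; nearly all actives have a fitted effect of over 55% in size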); settings: SH-SY5Y neuroblastoma cell viability; series mostly up to 92.2 µM
Outline: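 Human neuroblastoma SH-SY5Y cells (1500/well) in complete medium were exposed to compounds for 40 hr at 37 °C; intracellular ATP was then quantified by CellTiter-Glo luminescence after 20 min at room temperature. AC50 came from Hill-equation concentration-response fits.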

[20] = Cell Viability - Renal Proximal Tubule (AID 545; active means well fitted curve in the direction sought with a large enough effect; an effect the other way counts as inactive or inconclusive;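 further: 0% = DMSO only and -100% = 100 µM tamoxifen; nearly all actives have a fitted effect of over 40% in size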); settings: renal proximal tubule cells viability, primary cells of rat origin; series mostly up to 91.7 µM
Outline: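 Rat renal proximal tubule primary cells, 1000/well, exposed to compounds for 40 hr at 37 °C in complete medium; cellular ATP read by CellTiter-Glo luminescence. AC50 from concentration-response fitted with standard Hill equation.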

Cc1ccccc1CN1C2=NCCN2C(=O)C2=C1CCN(Cc1ccccc1)C2
inactive: Potency [1] > 11.4 µM | outcome [2] | Potency [3] | outcome [4] | outcome [5] | Potency [6] > 46 µM | Potency [7] > 9.22 µM | activity change, negative = inhibition [8] -0.448% [at 11.4 µM]

CC(=O)O[C@H]1C(=O)[C@@]2(C)[C@H]([C@H](OC(=O)c3ccccc3)[C@]3(O)C[C@H](OC(=O)[C@H](O)[C@@H](NC(=O)c4ccccc4)c4ccccc4)C(C)=C1C3(C)C)[C@]1(OC(C)=O)CO[C@@H]1C[C@@H]2O
inactive: Potency [6] > 46 µM | Potency [7] > 46 µM | outcome [8]

COc1ccc2c(OC)c3ccoc3nc2c1OC
active: Potency [3] 79.4 nM
inactive: outcome [2] | outcome [4] | outcome [5] | Potency [6] > 20.6 µM and > 46 µM | Potency [7] > 20.6 µM and > 46 µM | outcome [8]

CC[C@]1(O)CC2CN(CCc3c([nH]c4ccccc34)[C@@](C(=O)OC)(c3cc4c(cc3OC)N(C=O)[C@H]3[C@@](O)(C(=O)OC)[C@H](OC(C)=O)[C@]5(CC)C=CCN6CC[C@]43[C@@H]65)C2)C1 (stereo partly drawn)
inactive: outcome [5] | Potency [6] > 20.6 µM

COc1ccc(C[C@H](N)C(=O)N[C@@H]2[C@H](O)[C@H](n3cnc4c(N(C)C)ncnc43)O[C@@H]2CO)cc1
inactive: Potency [3] | Potency [6] > 20.6 µM | Potency [7] > 20.6 µM | outcome [8]

CC(=O)O[C@@H]1CC(C)=C2[C@H]1[C@H](C)CC[C@H]2/C=C(\C)C(=O)O
inactive: Potency [9] > 92 µM | Potency [10] > 92 µM | Potency [11] > 92 µM | Potency [12] > 92 µM | Potency [13] > 92 µM | Potency [14] > 92 µM | outcome [8] | outcome [15] | Potency [16] | outcome [17] | outcome [18] | outcome [19] | outcome [20]

O=C1NC(=O)C(c2cn(-c3ccccc3)nc2-c2ccc(F)cc2)N1 (stereo not drawn)
inactive: outcome [2] | outcome [4] | outcome [5] | Potency [6] > 20.6 µM

Cc1ccc(N)cc1O
inactive: Potency [9] > 92 µM | Potency [10] > 92 µM | Potency [11] > 92 µM | Potency [12] > 92 µM | Potency [13] > 92 µM | Potency [14] > 92 µM | outcome [8] | outcome [15] | Potency [16] | outcome [17] | outcome [18] | outcome [19] | outcome [20]

Nc1ccccc1N
inactive: Potency [9] > 92 µM | Potency [11] > 92 µM | Potency [12] > 92 µM | Potency [13] > 92 µM | Potency [14] > 92 µM | outcome [8] | outcome [15] | outcome [17]
active: Potency [16] 6.31 µM
